This is a sample that favours compounds with a hit; in the whole collection about 2.4% have one here.
Nrf2 activator – qHTS of Nrf2 Activators; Potency, µM (series often up to 46.1 µM), usual class: activators; 410,000 tested, 0.31% active; AREc32 ARE-luciferase reporter (MCF7-derived line), luminescence, 24 h; further: nearly all actives have a fitted effect of over 65% in size
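Quantitative high-throughput format: AREc32 reporter cells, 1000 per well, received compound by pin transfer and were incubated 24 hr at 37 deg C, 5% CO2, before Steady-Glo luminescence detection.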
Epigenetic derep – Quantitative High-Throughput Screen for Regulators of Epigenetic Control; 280,000 tested, 0.2% active; AID 1865, 2009; murine LDR cells, GFP reporter derepression, 30 h; Potency, µM (series often up to 53.9 µM), usual class: activators; further: nearly all actives have a fitted effect of over 60% in size
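Murine LDR cells carrying a silenced, genomically integrated CMV-driven GFP reporter were exposed to compound for 30 hours at 37 C. After PBS washes, GFP-positive cells (20–120 um objects) were counted by laser-scanning microplate cytometry.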
Nrf2 block – Nrf2 qHTS screen for inhibitors; 360,000 tested, 2.1% active; A549 ARE-Fluc reporter, luciferase luminescence, 18-24 h; Potency, µM (titrated, usually from 46 µM), usual class: inhibitors; further: nearly all actives have a fitted effect of over 60% in size
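Nrf2 function is reported as luminescence of an ARE-controlled luciferase in A549 cells. Compounds were tested at several concentrations, and a CellTiter-Fluor read on the same wells flagged cytotoxicity.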
PINK1 modulator – A Quantitative High throughput Screen to Identify Chemical Modulators of PINK1 Expression | PINK1 immunofluorescence, high-content cytometry, 24 h | Potency, µM (doses to about 76.6 µM), hits mostly activators | 410,000 tested, 0.2% active | AID 624263, 2012; active means well fitted activation curve with a large enough effect; inconclusive means small, poorly fitted or top-dose-only effect; cell line not stated here; further: nearly all actives have a fitted effect of over 65% in size
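Cells are seeded, rested 12 hours, then given compound at five concentrations or DMSO for 24 hours. After fixation, blocking and antibody staining, PINK1 amount and mitochondrial localization are scored; CCCP serves as control.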
A549 tox – Nrf2 qHTS screen for inhibitors: counterscreen for cytotoxicity | A549 ARE-Fluc cells, CellTiter-Fluor viability, 18-24 h | Potency, µM (doses to about 46 µM), most hits filed as inhibitors | AID 504648, 2011 | 390,000 tested, 0.16% active
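Cytotoxicity counterscreen: CellTiter-Fluor fluorescence was measured in A549 ARE_Fluc cells after 18-24 h of compound exposure in a concentration series. The subsequent BugLite luminescent read reports ARE-luciferase activity.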
Each line names hits and unclear results; the compound was inactive in the other large screens. Unless noted, the call rests on the fitted dose curve; in most records, active means well fitted curve in the direction sought with a large enough effect; inconclusive means small, poorly fitted or top-dose-only effect, or another doubt; inactive means no such curve, though single readings can be large; an effect the other way counts as inactive or inconclusive.

Cc1cccn2c(=O)c3cc(C(=O)NCCc4ccc(S(N)(=O)=O)cc4)n(C)c3nc12	none
CCN1CC=C2C(C#N)=C(N)C(C#N)(C#N)C(CCc3ccccc3)C2C1 (stereo unspecified)	PINK1 modulator 10µM
CCCC1=Nc2cc(C(=O)NCc3ccccc3)ccc2Sc2ccccc21	none
COc1cccc(N=Nc2ccc(O)c3ncccc23)c1	Nrf2 activator 11µM, Nrf2 block inconclusive, A549 tox inconclusive (no result: Epigenetic derep)
Cc1ccccc1OCc1nnc(SCC(=O)Nc2ccc3c(c2)oc2ccccc23)n1C	PINK1 modulator 12.6µM (no result: Nrf2 block)
COCc1c(C(=O)N2CCN(C3CCCCC3)CC2)cnn1-c1ncc(C)c(-c2cccs2)n1	none (no result: Nrf2 activator, Epigenetic derep, Nrf2 block, A549 tox)
CCC(=O)OCC(=O)[C@@]1(OC(=O)CC)[C@@H](C)C[C@H]2[C@@H]3CCC4=CC(=O)C=C[C@]4(C)[C@@]3(Cl)[C@@H](O)C[C@@]21C	Nrf2 block 0.0058µM (no result: Epigenetic derep)
c1cncc(OC2CCN(Cc3ccc4c(c3)CN(Cc3ccc5c(c3)CCO5)CCO4)CC2)c1	none (no result: Nrf2 activator, Epigenetic derep, Nrf2 block, A549 tox)
CN1/C(=C\C=C(C#N)C#N)C(C)(C)c2ccccc21	Epigenetic derep 25µM
Cc1cc(C)cc(NC(=O)N2CCC(C(=O)c3ccc(F)cc3)CC2)c1	Nrf2 block 15µM
O=S(=O)(c1ccc2nc(SCc3ccc(Cl)cc3)[nH]c2c1)N1CCOCC1	Nrf2 block 23.1µM, PINK1 modulator inconclusive
COc1ccccc1NC(=O)N1CCN(c2ccnc3cc(Cl)ccc23)CC1	Nrf2 block 13µM
NNc1ccc2c(C(F)(F)F)cc(C(F)(F)F)nc2n1	Nrf2 block inconclusive
COc1ccccc1NC(=O)C(NC(=O)OC(C)(C)C)C(C)OCc1ccccc1 (stereo unspecified)	Nrf2 block 23µM
O=c1c2ccccc2nc(/C=C/c2ccc([N+](=O)[O-])cc2)n1CCCO	none
CN(CC(=O)Nc1cccc(F)c1)S(=O)(=O)c1ccc2c(c1)n(C)c(=O)c(=O)n2C	none
Cc1cc(C)n2nc(-c3cccnc3)nc2n1	none (no result: Nrf2 block)
COC(=O)c1cc(NC(=O)c2cccc(Cl)c2)c(=O)oc1/C=C/Nc1cc(C)cc(C)c1	Epigenetic derep 3.5µM (no result: Nrf2 activator, Nrf2 block, PINK1 modulator, A549 tox)
COc1ccc2c(c1)sc1nc(-c3ccccc3)cn12	Nrf2 block 18.4µM
N#Cc1c(C(F)(F)F)cc(-c2cccs2)nc1SCC(=O)Nc1ccc(Cl)cc1	Epigenetic derep 10µM, Nrf2 block inconclusive
CCCCn1c(-c2nonc2N)nc2ccccc21	Nrf2 block 15µM
CCOc1ccc(Oc2ccccc2NS(=O)(=O)c2ccc(CCC(=O)O)cc2)cc1	Nrf2 block 10µM (no result: Epigenetic derep)
CC(C)c1ccc(NC(=O)c2cn(C3CCCC3)c(=O)c3c2c2ccccc2n3C)cc1	none
O=C(Nc1ccccc1)N1N=CCC1c1ccccc1 (stereo unspecified)	none
N#Cc1ccccc1COc1ccc(/C=C/C(=O)O)cc1	Nrf2 block 2.3µM
COc1cc(C2C(C#N)=C(N)N(Nc3ccccc3)C3=C2C(=O)CC(C)(C)C3)ccc1OCc1ccccc1 (stereo unspecified)	Nrf2 block 23µM, A549 tox inconclusive
Cc1ccc(SCCNC(=O)c2ccc(C)c(S(=O)(=O)Nc3ccccc3C)c2)cc1	Nrf2 block 13µM (no result: PINK1 modulator)
CSc1nccc(-c2cc(Cl)c3c(c2)CC(CNC(=O)c2nonc2C)O3)n1 (stereo unspecified)	none (no result: Nrf2 activator, Epigenetic derep, Nrf2 block, A549 tox)
Cc1cnc(SCc2ccccn2)nc1C1CCCN(C(=O)c2scc3c2CCCC3)C1 (stereo unspecified)	none (no result: Nrf2 activator, Epigenetic derep, Nrf2 block, A549 tox)
Cc1cccc(/N=C/c2c(C)[nH]n(-c3ccccc3)c2=O)n1	none
CCCCNc1c(-c2ccc(OC)c(Sc3ccc(OC)cc3)c2)nc2ccccn12	Nrf2 block 18µM, A549 tox inconclusive (no result: Epigenetic derep)
COc1ccc(C(C(=O)NC2CCCCC2)N(C(=O)Cc2c[nH]c3ccccc23)c2ccccc2C)cc1OC (stereo unspecified)	Nrf2 block inconclusive, A549 tox inconclusive
Cc1ccc(-c2csc3ncnc(N4CCN(Cc5ccccc5)CC4)c23)cc1	Nrf2 block 23µM (no result: Epigenetic derep)
Cc1cc([N+](=O)[O-])ccc1NCc1ccccc1[N+](=O)[O-]	none
C#CC(C)OC(=O)c1nnc2c3ccccc3n(COC)c2n1 (stereo unspecified)	none (no result: Nrf2 activator, Nrf2 block, PINK1 modulator, A549 tox)
COc1ccc(NC(=O)c2cn(-c3ccccc3)nc2-c2ccncc2)cc1	none
CCCCCCCCCCCCCCCC[n+]1ccc(/C=N/O)cc1	Nrf2 block 16.4µM
O=C1c2ccccc2-c2onc3c(N4CCN(CCO)CC4)cc(N4CCN(C(=O)c5ccco5)CC4)c1c23	Nrf2 block inconclusive, A549 tox 21µM (no result: Epigenetic derep)
O=C1N/C(=C/c2cccn2-c2ccc(F)cc2)C(=O)N1Cc1ccccc1F	none
Cc1ccc(C)c(NC(=O)Cn2c(=O)n(CC3CCCO3)c(=O)c3ccccc32)c1 (stereo unspecified)	none
COc1ccc(N=Nc2ccc(O)c3ncccc23)cc1	Nrf2 activator inconclusive, Nrf2 block 12µM, A549 tox inconclusive
Cc1ccc2nc(-c3ccccc3)cn2c1	Nrf2 block 6.51µM
O=[N+]([O-])c1cccc(-c2nnc(-c3ccccc3F)o2)c1	Nrf2 activator 12.6µM, Nrf2 block inconclusive (no result: Epigenetic derep)
Cc1ccc(Nc2nc(C)c(CCC(C)C)c(=O)[nH]2)cc1	none

Screens as filed in PubChem.
